Results as given in PubChem BioAssay AID1626 (SRMLSC, 2009).
Several values for one entry are separate records, joined by “and”; a condition that tells them apart may be missing. Equal entries are not always repeated. The whole screen tested about 220,000 compounds, of which about 2,000 (0.91%) were called active. About 2% were inconclusive and are not listed. The list is a sample of the results. Results with a measured potency or affinity are listed apart. A number with no mark means an inactive call. Rule as the data show it: inconclusive = inhibition above about 80% without an active follow-up result; inactive = below that; test concentration not stated here.

assay: M. tuberculosis H37Rv growth inhibitors, H37Rv strain (AID 1626); conditions: stronger effect = higher value, concentration not given here;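 also: bacteria incubated seven days before Alamar blue readout; 0% = bacteria only wells and 100% = bacteria with antibiotic wells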

Row | Compound | inhibition
1 | CCN(CC(=O)NCc1ccc(F)cc1)CC(=O)Nc1ccccc1-c1ccccc1 | -6.65%
2 | C=CCN1C(=O)C(CC(=O)Nc2ccccc2F)S/C1=N\c1nccs1 (stereo not drawn) | 6.25%
3 | CCCNC(=O)C(=O)NCCC1=CCCCC1 | -4.88%
4 | COc1cccc(OC)c1C(=O)Nc1c(C)n(C)n(-c2ccccc2)c1=O | 0.17%
5 | O=C(COc1ccc(Br)cc1CO)Nc1ccc(F)cc1 | 9.43%
6 | CCCCN(C)C(=O)C(Cc1ccccc1)NS(=O)(=O)c1ccc2c(c1)CCC(=O)N2 (stereo not drawn) | -4.66%
7 | CNC(=S)N(Cc1ccco1)Cc1cc2cc(OC)ccc2[nH]c1=O | -3.07%
8 | CCCCCCNC(=O)N1C/C=C\C(c2ccc(OC)cc2)N(Cc2ccc(F)cc2)C(=O)C1 (stereo not drawn) | -0.25%
9 | C[n+]1c2n(c3ccccc31)N=C(c1ccc(-c3ccccc3)cc1)CS2 | 5.47%
10 | C[n+]1c2n(c3ccccc31)N=C(c1ccccc1)CS2 | -4.82% and 0%
11 | O=C(N/N=C/c1ccc2c(c1)OCO2)c1ccc(COc2cccc3cccnc23)cc1 | 0.48%
12 | COCC(=O)NNC(=S)Nc1cccc(C)c1C | 9.36%
13 | COC(=O)c1ccc(C(=O)OC)c(NC(=S)N2CCOCC2)c1 | 5.12%
14 | CCN(CC)C(=O)CSc1nnc2nnc3cc(OC)ccc3n12 | 44%
15 | CCN(CC)C(=O)CSc1nnc2nnc3cc(C)ccc3n12 | 65.9%
16 | CCOc1ccc(-c2onc(C(F)(F)F)c2-c2cscn2)c(O)c1 | 6.75%
17 | COc1cc(/C=C/C(=O)O)cc(S(=O)(=O)Nc2ccccc2Oc2ccccc2)c1OC | -0.26%
18 | CSc1sc(C(=O)N2CCCCC2)c(-c2cccs2)c1C#N | -3.75%
19 | Cn1c2c(c(=O)n(C)c1=O)C(C(F)(F)F)(C(F)(F)F)N=C(c1ccccc1Cl)N2 | -9.88%
20 | COc1ccc(C2=NC(C(F)(F)F)(C(F)(F)F)c3c(n(C)c(=O)n(C)c3=O)N2)cc1 | -0.04%
21 | CCOC(=O)c1c(CN2CCC(C)CC2)n(C)c2cc(Br)c(OC)cc12 | 11.6%
22 | COc1ccccc1NS(=O)(=O)c1cc(C)ccc1C | -7.48%
23 | CC(NC(=O)c1ccccc1F)c1nnc(SCc2nc3ccccc3c(=O)[nH]2)n1C (stereo not drawn) | -3.02%
24 | Cc1sc2nc(Cc3ccccc3)[nH]c(=O)c2c1-c1ccccc1 | -4.69%

Row | Compound | inhibition
25 | Cc1c(-c2ccccc2)sc2nc[nH]c(=S)c12 | 89.6%
26 | CNc1ncnc2sc(-c3ccccc3)cc12 | -0.065%
27 | O=c1[nH]cnc2sc(-c3ccccc3)cc12 | 40%
28 | c1ccc2c(c1)NC1(CCCCCC1)n1c-2nc2ccccc21 | -3.46%
29 | COc1ccc(CCn2c(-c3ccc(Cl)cc3)n[nH]c2=S)cc1OC | 1.97%
30 | COc1ccc(C(=O)NCCc2nnc3ccc(SCC(=O)Nc4cc(C)on4)nn23)cc1 | 14.5%
31 | COc1ccc(C(CC(=O)Nc2nccs2)n2cccc2)cc1 (stereo not drawn) | -4.49%
32 | O=[N+]([O-])c1ccc(-n2nnnc2-c2ccccc2)cc1 | 1.98%
33 | CCOC(=O)c1nnn(-c2ccc([N+](=O)[O-])cc2[N+](=O)[O-])c1C | -6.3%
34 | Cc1ccc(-c2csc3nc(C)n(N)c(=O)c23)cc1 | 3.11%
35 | COc1ccc(C(=O)COC(=O)CNC(=O)C2CCCCC2)c(OC)c1 | -2.99%
36 | COc1ccc(O)c(C(=O)CC(=O)c2ccc(F)cc2)c1 | -1.1%
37 | COc1ccc(O)c(C(=O)CC(=O)c2ccccc2)c1 | 0.06%
38 | COc1ccccc1CCNC(=O)Cc1cccs1 | 4.99%
39 | Cc1cccc(N(CC(N)=O)S(C)(=O)=O)c1C | 9.11%
40 | Cc1ccc2nc(NC(=O)C(NS(=O)(=O)c3cccc4nsnc34)C(C)C)sc2c1 (stereo not drawn) | 11.5%
41 | COc1ccc(NC(=S)NCc2ccco2)c(OC)c1 | -0.51%
42 | CCOc1ccc(CCNC(=O)CSc2cc(=O)n(C)c3cc(Cl)ccc23)cc1OCC | -8.35%
43 | COc1ccc(N/C=C\C(=O)c2ccc3c(c2)OCO3)cc1 | 77.1%
44 | CCOc1ccc(N/C(C)=C/C(=O)c2ccc3c(c2)OCCO3)cc1 | 77.8%
45 | COc1ccc(OC)c(N/C(C)=C/C(=O)c2ccc(C)o2)c1 | -3.01%
46 | CC(=O)Nc1ccc(N/C=C/C(=O)c2ccc(C)o2)cc1 | 7.24%
47 | COc1ccc(C(=O)/C=C(\C)Nc2ccc3c(c2)OCO3)cc1 | 53.2%
48 | COC(=O)c1ccc(N/C=C\C(=O)c2ccc3c(c2)OCO3)cc1 | 17.8%

Row | Compound | inhibition
49 | COCCN(CCOC)C(=O)C1CCCN(S(=O)(=O)c2ccc(NC(=O)OC)cc2)C1 (stereo not drawn) | -2.59%
50 | COc1cccc(Oc2coc3cc(OC(=O)N4CCOCC4)ccc3c2=O)c1 | -2.14%
51 | CN(C)CCCN(C(=O)c1ccc(S(=O)(=O)N(C)C)cc1)c1nc2cc3c(cc2s1)OCO3 | -1.53%
52 | CCOC(=O)c1ccccc1NC(=O)Cn1cnc2c(nnn2-c2ccc(C)cc2)c1=O | 1.13%
53 | O=[N+]([O-])c1ccc(N2CCN(S(=O)(=O)c3ccccc3)CC2)cc1NCc1ccco1 | -1.65%
54 | O=S(=O)(NCc1ccccc1)c1ccc(S(=O)(=O)N(Cc2ccccn2)C2CCCC2)cc1 | -1.41%
55 | O=C1CC(/C=C/c2ccncc2)=Nc2ccccc2N1 | -0.28%
56 | O=C1CC(/C=C/c2ccccc2)=Nc2ccccc2N1 | 2.15%
57 | CCOc1cccc(-c2cc(-c3n[nH]c(=S)n3CC)c3ccccc3n2)c1 | 14.2%
58 | COc1ccc(CNC(=O)COC(=O)C2CCN(S(=O)(=O)c3ccccc3C(F)(F)F)CC2)cc1 | 1.6%
59 | CC1C(c2ccccc2)C(C#N)(C#N)C2(C#N)C(=O)NC1(N)C2C (stereo not drawn) | -0.87%
60 | O=[N+]([O-])c1ccc(Sc2cccc3cccnc23)cc1 | 30.8%
61 | O=[N+]([O-])c1ccc(Cl)cc1Sc1nc2ccccc2o1 | -9.56%
62 | O=[N+]([O-])c1cc(Cl)ccc1Sc1cccc2cccnc12 | 28.5%
63 | O=[N+]([O-])c1ccc(CSc2nc3ccccc3o2)cc1 | -1.9%
64 | O=C(c1ccc(Cl)c(S(=O)(=O)N2CCCC2)c1)N1CCN(c2ccc(F)cc2)CC1 | 3.62%
65 | COc1ccc(NC(=O)CSc2nc(NS(=O)(=O)c3ccccc3)cc(=O)[nH]2)cc1 | 3.87%
66 | CC(Sc1ccccc1)C(=O)Nc1ccccc1C(=O)N1CCOCC1 (stereo not drawn) | -11.3%
67 | CC(C)(C)c1cc(-c2ccccc2)no1 | 10.7%
68 | COc1ccccc1C(=O)Nc1ccc(N2CCN(Cc3ccccc3)CC2)cc1 | 40.9%
69 | COc1ccc(C(=O)Nc2ccc(N3CCN(Cc4ccccc4)CC3)cc2)cc1 | 4.64%
70 | O=C(NNc1ccc(-c2csnn2)cc1)c1cc(Cl)cc(Cl)c1 | 27.1%
71 | CCCCC1=CC2=C(c3ccco3)C(=O)C(C)(OC(=O)c3ccc(OC)cc3)C(=O)C2=CN1CCCOC(C)C (stereo not drawn) | -5.76%
72 | CC(=O)OC(C(=O)N1CCOCC1)c1c(F)cccc1F (stereo not drawn) | -0.03%

Row | Compound | inhibition
73 | Cc1ccc(C(=O)N/C(=C\c2ccccc2)C(=O)OCc2ccccc2)cc1 | 12.7%
74 | O=C(CCCNC(=O)/C(=C/c1ccc(Br)cc1)NC(=O)c1ccccc1)OCc1ccccc1 | 1.44%
75 | O=C(CCCNC(=O)/C(=C\c1ccc(F)cc1)NC(=O)c1ccccc1)OCc1ccccc1 | 1.82%
76 | O=C(CNC(=O)c1ccc(-c2ccccc2)cc1)OCc1ccc(Br)cc1 | 6.21%
77 | COc1ccc(-c2cn3cc(C(F)(F)F)cc(Cl)c3n2)cc1 | 65.8%
78 | CCCc1cc(C(N)=O)c(NC(C)=O)s1 | 2.59%
79 | O=C(c1cc(-c2ccccc2)on1)N1CCc2ccccc2C1 | -6.16%
80 | CCOc1ccc(C2c3c(oc4cc(C)c(C)cc4c3=O)C(=O)N2CCCN2CCOCC2)cc1 (stereo not drawn) | -8.64%
81 | CCOC(=O)C1CCN(Cc2nnnn2CCc2ccccc2)CC1 | -3.91%
82 | Nc1nc2nccc(-c3ccco3)n2n1 | -5.94%
83 | CC(C)OC(=O)C(C)Nc1n[nH]c(=S)[nH]c1=O (stereo not drawn) | -1.15%
84 | COc1ccc(OC)c(-n2c(-c3ccc(S(C)(=O)=O)cc3)cc(C=O)c2C)c1 | -4.11%
85 | CCc1nc(NCCCn2ccnc2)c2oc3ccccc3c2n1 | -11.5%
86 | Cc1nc(NCCCn2ccnc2)c2oc3ccccc3c2n1 | 7.2%
87 | c1ccc(-c2c(-c3ccccc3)n(Cc3ccco3)c3ncnc(NCCCn4ccnc4)c23)cc1 | 25.2%
88 | c1ccc(-c2oc3ncnc(NCCCN4CCOCC4)c3c2-c2ccccc2)cc1 | -8.09%
89 | Cc1nc(NCCCn2ccnc2)c2ccccc2n1 | -2.03%
90 | c1cncc(-c2nc(NCCCn3ccnc3)c3ccccc3n2)c1 | 1.38%
91 | CCOC(=O)c1cnn(CCOC(=O)c2cccs2)c1NC(=O)c1cccs1 | 7.28%
92 | COC(=O)c1ccc(CSc2nnc(Nc3ccc(C)cc3)s2)o1 | -4.05%
93 | Cc1c(Br)c([N+](=O)[O-])nn1CC(=O)c1ccccc1 | 0.16%
